# Experimental data reported in the supplement of paper PMC3342239.
# Structures can show the parent of a compound that is named as a salt.
# Test system: Saccharomyces cerevisiae
# Assay: fraction of cells in G1 phase (DNA content, flow cytometry); higher = more cells with unreplicated DNA (G1 delay)
# Settings: temperature: 30 C; YPD; JTY2953 pdr5 snq2 (sensitized); drug added to: cultures diluted from stationary phase; 6-7 h
# In short: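 S. cerevisiae in YPD at 30°C was treated with library drugs, with DMSO-only wells as reference. Sensitized JTY2953 cultures diluted 1∶200 from overnight received a final 20 µg/ml and were fixed after 6–7 h; other runs dosed dividing JTY2953 (fixed 6 h later) or BY4741 (4.33 h later). Ethanol-fixed cells were stained with SYTOX Green and 10,000 events read by flow cytometry. G1 fraction is the Dean-Jett-Fox G1 peak area over G1 plus G2/M areas.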
row,Structure (SMILES),fraction of cells in G1 phase
1,CNC(=C[N+](=O)[O-])NCCSCc1ccc(CN(C)C)o1 [Ranitidine HCl] (63.6114 µM),0.501
2,CCN1CCC[C@H]1CNC(=O)c1c(O)c(Cl)cc(Cl)c1OC [Raclopride l-tartrate s(-)] (57.5963 µM),0.521
3,CCn1cc(C(=O)O)c(=O)c2cc(F)c(N3CCNCC3)cc21 [Norfloxacin] (62.6295 µM),0.455
4,CNCCCC12CCC(c3ccccc31)c1ccccc12 [Maprotiline HCl] (72.0947 µM),0.475
5,CCOC(=O)C(C)(C)Oc1ccc(Cl)cc1 [Clofibrate] (82.4047 µM),0.552
6,COc1ccc2cc([C@H](C)C(=O)O)ccc2c1 [Naproxen] (86.8561 µM),0.514
7,CCC(=O)O[C@@H](O[P@](=O)(CCCCc1ccccc1)CC(=O)N1C[C@H](C2CCCCC2)C[C@H]1C(=O)O)C(C)C [Fosinopril] (35.4813 µM),0.501
8,CN(C)CCN1C(=O)c2ccccc2N(C)c2ccccc21 [Dibenzepine HCl] (67.7077 µM),0.479
9,CCCCN1C[C@H](O)[C@@H](O)[C@H](O)[C@H]1CO [Miglustat] (91.2063 µM),0.456
10,COc1ccc2c(c1)c(CC(=O)O)c(C)n2C(=O)c1ccc(Cl)cc1 [Indomethacin] (55.8977 µM),0.519
11,CCCCNC(=O)NS(=O)(=O)c1ccc(C)cc1 [Tolbutamide] (73.9774 µM),0.505
12,CC1=C(/C=C/C(C)=C/C=C/C(C)=C/C=C/C=C(C)/C=C/C=C(C)/C=C/C2=C(C)C(=O)CCC2(C)C)C(C)(C)CCC1=O [Canthaxanthin] (35.4071 µM),0.527
